Here are results for 40 molecules from PubChem BioAssay.

Calls of active or inactive are those of the source. The rule behind the calls is not given here.

For the experiment, the system named is Aerobactin synthetase IucA (Klebsiella pneumoniae, hypervirulent). Briefly: IucA enzyme inhibition, biochemical, LOPAC library, absorbance readout (AID 1346212).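 Note: 100% = no compound wells and 0% = no enzyme wells.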 The following applies: IucA enzyme assay, absorbance (OD) readout; active compounds read low;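 tested at 8 µM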.
As usually defined, the remaining activity is the signal under treatment as a percentage of the control signal. Take `CC(C)Oc1cccnc1N(C)C1CCN(Cc2ccc(I)cc2)CC1`: the remaining activity was 97.8% (inactive).

Take `OCc1ccc(-c2nn(Cc3ccccc3)c3ccccc23)o1`: the remaining activity is 118% (inactive).

`C#C[C@]1(O)CC[C@H]2[C@@H]3CCC4=Cc5oncc5C[C@]4(C)[C@H]3CC[C@@]21C`: the remaining activity was 101% (inactive). As for `CC(=O)NCCc1ccc(O)c(O)c1`, the figure is 116% (inactive); as for `COc1[nH]c2ccc(F)cc2c1C(=O)OCC1CCN(CCNS(C)(=O)=O)CC1`, 124% (inactive); as for `O=c1[nH]c(=O)n([C@H]2C[C@H](O)[C@@H](CO)O2)cc1/C=C/Br`, 123% (inactive). Next, `COc1cc(OC)c(/C=C2/C(=O)Nc3ccccc32)c(OC)c1`: 99.3% (inactive); `CC1(C)C(=O)N(CCN2CCC(C(=O)c3ccc(F)cc3)CC2)c2ccccc21`: 118% (inactive); `Cc1cccc(C2CN(C)CCc3c2cc(O)c(O)c3Cl)c1` (stereo not given): 105% (inactive).

Turning to `N#CC(C#N)=C(N)/C(C#N)=C/c1cc(O)c(O)c(O)c1`, the remaining activity is 87.7% (inactive). In the case of `Brc1c(NC2=NCCN2)ccc2nccnc12`, the remaining activity was 105% (inactive).

For `Nc1ccn([C@@H]2O[C@H](CO)[C@@H](O)[C@@H]2O)c(=O)n1`, the remaining activity is 119% (inactive). As for `CC(=O)[C@H]1CC[C@H]2[C@@H]3CCC4=CC(=O)CC[C@]4(C)[C@H]3CC[C@]12C`, the remaining activity was 123% (inactive).

Consider `C[N+](C)(C)CC=O`, for which the remaining activity is 101% (inactive).

Turning to `CC1=C(C(=O)O)N2C(=O)[C@@H](NC(=O)[C@H](N)C3=CCC=CC3)[C@H]2SC1`, the remaining activity is 113% (inactive). In the case of `O=c1cc(N2CCOCC2)oc2c(-c3ccccc3)cccc12`, the remaining activity is 110% (inactive).

For `NS(=O)(=O)c1cccc2c1c([N+](=O)[O-])cc1nc(O)c(O)nc12`, the remaining activity is 106% (inactive). As to `C[N+](C)(C)CCCCCNCC12CC3CC(CC(C3)C1)C2`, the remaining activity was 120% (inactive).

As to `CN1CCc2c(cc(O)c(O)c2Cl)C(c2cccc(Cl)c2)C1` (stereo not given), the remaining activity was 96.8% (inactive). As for `COc1cc(/C=C(\C#N)C(=O)c2ccc(O)c(O)c2)cc(I)c1O`, the figure is 85.4% (inactive). For the molecule `CCCCCCCCCCCCCCCC(=O)NCCO`, the remaining activity is 118% (inactive). As for `S=C(Nc1ccccc1)Nc1nccs1`, the figure is 125% (inactive); as for `COCCCC/C(=N\OCCN)c1ccc(C(F)(F)F)cc1`, 100% (inactive); as for `C[C@H](NCCc1ccc(O)cc1)[C@H](O)c1ccc(O)cc1`, 94.5% (inactive). As for `Oc1ccc(Cn2cc[nH]c2=S)cc1`, the figure is 102% (inactive); as for `CN(C)c1ccc(/C=C2\C(=O)Nc3ccccc32)cc1`, 95.7% (inactive); as for `CC(C)Cc1ccc([C@H](C)C(=O)O)cc1`, 111% (inactive). Turning to `CCC(NC(C)C)C(O)c1ccc(O)c(O)c1` (stereo not given), the remaining activity was 102% (inactive).

In the case of `O=c1[nH]c(=O)n([C@H]2C[C@H](O)[C@@H](CO)O2)cc1Br`, the remaining activity is 96.4% (inactive). As for `O=C1NC(=S)S/C1=C/c1cc(Br)ccc1OCc1ccccc1Br`, the figure is 116% (inactive); as for `NC1C=CC=C(C(=O)O)C1` (stereo not given), 125% (inactive); as for `N[C@H](C(=O)O)c1cc(O)cc(O)c1`, 108% (inactive). Turning to `CC(C(O)c1ccc(O)cc1)N1CCC(Cc2ccccc2)CC1` (stereo not given), the remaining activity was 105% (inactive). `Cc1ccc2c(c1)C(N1CCN(C)CC1)=Nc1cccnc1N2`: the remaining activity was 126% (inactive).

For the molecule `CC(COc1ccc(/C=C/c2ccccc2)cc1)[N+](C)(C)C` (stereo not given), the remaining activity was 104% (inactive). As for `O=c1[nH]c2cc([N+](=O)[O-])c([N+](=O)[O-])cc2[nH]c1=O`, the figure is 101% (inactive); as for `Cc1nc(N=Nc2cc([N+](=O)[O-])ccc2Cl)c(COP(=O)(O)O)c(C=O)c1O`, 117% (inactive); as for `CCCCCC(O)c1cccc(OCc2ccc3ccccc3n2)c1` (stereo not given), 98.9% (inactive). Regarding `CC(C)NC[C@H](O)COc1cccc2ccccc12`, the remaining activity is 92.7% (inactive).

For `CN(C)C/C=C(/c1ccc(Br)cc1)c1cccnc1`, the remaining activity was 107% (inactive).
